A short description of assay [1]: P. berghei load reduction in hepatocytes – cell-based, HepG2, luciferase luminescence, HepG2 viability, primary screen (AID 624349; in the data active = parasite load remaining mostly below about 12%, no sharp cut-off; inactive = mostly above about 10%;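 note: 100% = mean of DMSO negative control wells on the same plate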). As to conditions: P. berghei liver stage in HepG2, luciferase luminescence, concentration not given here; parasite load remaining: stronger effect = lower value; viability: measured here: HepG2 viability without parasites.
A short description of assay [2]: signal quenchers or enhancers, Cy5 substrate/SSB – biochemical, NIH Clinical Collection, E. coli SSB, artefact control for HCV NS3 helicase inhibitor project (AID 743268; call rule not given here). As to conditions: Cy5-oligo bound E. coli SSB, fluorescence interference.
For assay [3], the system named is Hepatitis C virus NS3 helicase. The experiment in a line: blockers of NS3h binding to DNA – biochemical, fluorescence polarization, NIH Clinical Collection, primary screen (AID 743270; call rule not given here). The settings on record: NS3 helicase binding to Cy5-dT15 DNA, stronger effect = higher value, concentration not given here.
The target of assay [4] is Single-stranded DNA-binding protein (Escherichia coli (strain K12)) (UniProt P0AGE0). The experiment in a line: SSB-ssDNA binding inhibitors – biochemical, fluorescence polarization, NIH Clinical Collection, counter-screen for HCV NS3 helicase inhibitor project (AID 743271; in the data active = inhibition above about 28%). The settings on record: E. coli SSB-DNA binding, stronger effect = higher value, concentration not given here. In general terms: Fluorescence polarisation rises when a labelled molecule tumbles more slowly, as on binding a larger partner.

Assay [5] can be described thus: compounds distorting NS3 helicase fluorescence signal – biochemical, NIH Clinical Collection, artefact control for HCV NS3 helicase inhibitor project (AID 743272; call rule not given here;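 note: HCV NS3 helicase with a Cy5 labelled single stranded DNA probe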). The settings on record: fluorescence interference counterscreen, HCV NS3 helicase assay; stronger effect = lower value.
Assay [6] in a line: modulation of C. elegans fzo-1 (AID 1259413; call rule not given here;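 note: fzo-1 mutant C. elegans worms in liquid wells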). The settings on record: C. elegans fzo-1 modulator screen, mean read-out; stronger effect = higher value.
A short description of assay [7]: EMT-state selective cytotoxicity in co-culture – imaging, PC-3E GFP, TEM4-18 mCherry, primary screen (AID 1345086;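 active = compounds killing one labelled cell type while sparing the other, by normalised counts and ratio limits, not self-fluorescent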;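 for all read-outs here: cells exposed to compound for 72 h before imaging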;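 for red/green cell ratio (normalised): normalised mesenchymal count divided by normalised epithelial count so high means epithelial killing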). As to conditions: PC-3E GFP / TEM4-18 mCherry co-culture, imaging cell counts, at 1 µM; for red/green cell ratio (normalised): actives lie on both sides, counts scaled to control wells, 1 = unselective.
The nature of assay [8]: viability loss with induced miR-34 in A549 – imaging, A549 dox-inducible miR-34, nuclei and caspase counts, primary screen (AID 1347080;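 active = compounds whose cell count with miR-34 switched on is under 0.7 times the count with it off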). As to conditions: A549 miR-34 inducible, Hoechst nuclei count, 48 h.
Assay [9] is described as follows: MELAS cybrid and Rieske KO viability enhancers – cell-based, MELAS cybrids, Rieske KO mouse fibroblasts, CellTiter-Glo, primary screen (AID 1508586;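 active = mean z-score across replicates of 1.96 or higher in either the MELAS or the Rieske mutant cell line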;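 note: z relative to plate mean and SD of compound and empty wells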). The settings on record: low glucose. A general note: Cellular ATP, detected with luciferase, serves as a proxy for viable cell number.
For the next assay, the system named is F380Y. The assay is described as follows: BK channel mutant inhibitors and activators – cell-based, U2OS BacMam, thallium flux, beta subunits, selectivity assay, profiling panel (AID 1259406).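 Note: initial slope of Thallos dye fluorescence rise after thallium is added; log ratio against the mean of 0.3% DMSO vehicle wells on the same plate.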 The settings on record: U2OS BacMam BK variants, at 30 µM.
The test system of another assay is F380Y/beta1. The description is as above. The settings on record: U2OS BacMam BK variants, at 30 µM.
A further assay has as its system F380Y/beta2Delta. The assay is described as above. The settings on record: U2OS BacMam BK variants, at 30 µM.
The next assay concerns F380Y/beta4. The description is as above. The settings on record: U2OS BacMam BK variants, at 30 µM.
The target in assay [10] is Calcium-activated potassium channel subunit alpha-1 (Homo sapiens) + Leucine-rich repeat-containing protein 26 (Homo sapiens) (UniProt Q12791+Q2I0M4). The description is as above. The settings on record: U2OS BacMam BK variants, F380Y/Slo1WT/gamma1, at 30 µM.
Calcium-activated potassium channel subunit alpha-1 (Homo sapiens) + Leucine-rich repeat-containing protein 26 (Homo sapiens), sequence (Q2I0M4 whole entry, looked up, one chain of several): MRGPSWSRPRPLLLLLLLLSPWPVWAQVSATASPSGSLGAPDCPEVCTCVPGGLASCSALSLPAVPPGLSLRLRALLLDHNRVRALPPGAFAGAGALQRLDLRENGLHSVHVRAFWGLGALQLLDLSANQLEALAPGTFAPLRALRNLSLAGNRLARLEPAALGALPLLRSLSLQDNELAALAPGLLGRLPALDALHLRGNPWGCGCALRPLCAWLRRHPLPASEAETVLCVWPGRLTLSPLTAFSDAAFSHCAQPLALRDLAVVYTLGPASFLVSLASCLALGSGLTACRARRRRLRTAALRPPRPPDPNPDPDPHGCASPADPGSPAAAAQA
The subject of another assay is R275C. The assay is described as above. The settings on record: U2OS BacMam BK variants, at 30 µM.
The test system of a further assay is R275C/beta1. The assay is described as above. The settings on record: U2OS BacMam BK variants, at 30 µM.
The next assay deals with R275C/beta2Delta. The description is as above. The settings on record: U2OS BacMam BK variants, at 30 µM.
In a further assay the test system is R275C/beta4. The description is as above. As to conditions: U2OS BacMam BK variants, at 30 µM.
The subject of the next assay is R275C/Slo1WT/beta2. Described as above. As to conditions: U2OS BacMam BK variants, at 30 µM.
The mark [11] stands for this setting: measured here: epithelial PC-3E GFP cell survival.
Where [12] appears, read: measured here: mesenchymal TEM4-18 mCherry cell survival.
Setting [13] is: stronger effect = lower value, cell number ratio, induced over uninduced.
Setting [14] is: measured here: relative caspase fold change +Dox/-Dox.
Setting [15] is: measured here: total cells with miR-34 induction, stronger effect = lower value.
[16] abbreviates: measured here: total cells without miR-34 induction.
[17] abbreviates: MELAS cybrid survival, CellTiter-Glo 48 h, stronger effect = higher value.
[18] abbreviates: Rieske KO mouse fibroblast survival, CellTiter-Glo 72 h.

“And” between values parts separate entries of the source, which are not always exact repeats. Equal entries are not always repeated. The source made the active and inactive calls.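 Rule for the calls, unless noted: active = thallium flux through the channel raised or lowered by more than 3 SD from vehicle-only wells, actives on both sides; inactive = the rest.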

These results are taken from PubChem BioAssay.

`C/C(=C\C(=O)OCCCCCCCCC(=O)O)C[C@@H]1OC[C@H](C[C@@H]2O[C@H]2[C@@H](C)[C@H](C)O)[C@@H](O)[C@H]1O`: in [1], the parasite load remaining is 65% (inactive). Further, in [1], the viability – broadly, a read-out of living cells in per cent, often relative to untreated cells – turned out to be 116%. Moreover, the results for the fluorescence ratio in assay [2] and in assay [5] were 1.04 (inactive) and 1.03 (inactive), respectively. The inhibition (as a rule, the drop in the measured response relative to a control, in per cent) in [3] is -4.09% (inactive); in [4], -5.05% (inactive). Besides, in [6], the mean signal was 235 (inactive). Besides, in [7], the red/green cell ratio (normalised) is 1 (inactive). The normalised cell number in assay [7] (setting [11]) and in [7] (setting [12]) was 1.08 each time. In addition, the values for the fold change in assay [8] (setting [13]) and in assay [8] (setting [14]) were 0.967 (inactive) and 0.766, respectively. Further, the cell count came to 7890 in assay [8] (setting [15]) and 8160 in assay [8] (setting [16]). The z-score in [9] (setting [17]) was -3.53 (inactive); in [9] (setting [18]), -3.7. Also, the log fold change Tl+ flux is 0.0421 (inactive) in the assay with F380Y; -0.0188 (inactive) in the assay on F380Y/beta1; 0.0619 (inactive) with F380Y/beta2Delta; 0.0116 (inactive) with F380Y/beta4; 0.0402 (inactive) in [10]; -0.0142 (inactive) in the assay on R275C. Further, the log fold change Tl+ flux in the assay with R275C/beta1 is -0.0156 (inactive); in the assay with R275C/beta2Delta, -0.0137 (inactive); with R275C/beta4, 0.0262 (inactive); with R275C/Slo1WT/beta2, -0.00127 (inactive).
For `CCN(CC)CC#CCOC(=O)C(O)(c1ccccc1)C1CCCCC1` (configuration not stated), the figures for the fluorescence ratio in assay [2] and in [5] were 1.01 (inactive) and 0.97 (inactive), respectively. Further, the results for the inhibition in assay [3] and in [4] were -5.91% (inactive) and 1.05% (inactive), respectively. Moreover, in assay [6], the mean signal is 265 (inactive). Also, the red/green cell ratio (normalised) in assay [7] was 1.02 (inactive). In addition, the normalised cell number in [7] (setting [11]) was 1.13; in [7] (setting [12]) it was 1.14. Moreover, the z-score was -0.351 (inactive) and 0.357 (inactive) in assay [9] (setting [17]); 0.474 and 0.0643 in [9] (setting [18]). For the same compound, the log fold change Tl+ flux with F380Y was -0.0501 (inactive); with F380Y/beta1, -0.0697 (inactive); in the assay with F380Y/beta2Delta it was -0.0326 (inactive); in the assay on F380Y/beta4 it was 0.0257 (inactive); in assay [10], -0.0619 (inactive); with R275C it was -0.105 (active). For the same compound, the log fold change Tl+ flux is -0.00047 (inactive) in the assay on R275C/beta1, -0.0198 (inactive) with R275C/beta2Delta, 0.205 (active) in the assay on R275C/beta4 and -0.0121 (inactive) in the assay on R275C/Slo1WT/beta2.
As to `CN1[C@@H]2CCC[C@H]1CC(NC(=O)c1nn(C)c3ccccc13)C2` (some centres not stated), in assay [6], the mean signal was 239 (inactive). Moreover, the fold change in assay [8] (setting [13]) was 0.964 (inactive); in assay [8] (setting [14]), 1.59. For the same compound, the cell count in assay [8] (setting [15]) turned out to be 10200; in [8] (setting [16]) it was 10600. Moreover, the z-score in assay [9] (setting [17]) was 0.342 (inactive) and -0.62 (inactive); in assay [9] (setting [18]), 0.00777 and -1.31. For the same compound, the log fold change Tl+ flux was 0.0826 (inactive) in the assay on F380Y; 0.016 (inactive) in the assay on F380Y/beta1; 0.036 (inactive) in the assay on F380Y/beta2Delta; 0.0312 (inactive) in the assay on F380Y/beta4; 0.00528 (inactive) in assay [10]; -0.0264 (inactive) in the assay with R275C. The log fold change Tl+ flux in the assay with R275C/beta1 was 0.0105 (inactive); in the assay on R275C/beta2Delta, 0.0242 (inactive); in the assay on R275C/beta4, 0.0148 (inactive); in the assay with R275C/Slo1WT/beta2, 0.0272 (inactive).
Take `CC(C)C[C@H](NC(=O)[C@@H](O)[C@H](N)Cc1ccccc1)C(=O)O`: the parasite load remaining in assay [1] was 23.8% (inactive). Further, in [1], the viability came to 136%. Moreover, the figures for the fluorescence ratio in assay [2] and in [5] were 0.92 (inactive) and 0.88 (inactive), respectively. Further, the inhibition was 0.66% (inactive) in [3] and 9.06% (inactive) in assay [4]. Also, in assay [6], the mean signal was 255 (inactive). Further, the z-score in assay [9] (setting [17]) was -0.957 (inactive); in assay [9] (setting [18]), 0.817. Also, the log fold change Tl+ flux with F380Y is -0.0323 (inactive); in the assay on F380Y/beta1, -0.0233 (inactive); with F380Y/beta2Delta, 0.0093 (inactive); in the assay on F380Y/beta4 it was -0.0304 (inactive); in assay [10], -0.0684 (inactive); with R275C, -0.0391 (inactive). In addition, the log fold change Tl+ flux is 0.000543 (inactive) with R275C/beta1, -0.0202 (inactive) in the assay on R275C/beta2Delta, 0.00103 (inactive) in the assay on R275C/beta4 and -0.0673 (inactive) with R275C/Slo1WT/beta2.
